Experimental data taken from PubChem BioAssay (NCATS).
Records with an inconclusive call do not appear. Active and inactive are the calls of the source. Calls follow the shape of the dose curve; as a rule, active = well fitted cell-killing curve with a large enough effect; inconclusive = small, poorly fitted or top-dose-only effect, or effect the other way; inactive = flat fitted curve, though single readings scatter.

Key:
Assay in all cases: Primary qHTS to identify gynecologic anti-cancer compounds using libraries of approved drugs and bioactive compounds (AID 1345084); also: nearly all actives have a fitted effect of over 55% in size
[1] = system: C33A; conditions: Gynecologic cancer cell panel viability, ATPlite luminescence, 48 h; series mostly up to 57.5 µM
Procedure, shortened: (§1)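 48 h compound exposure at 37 C, 5% CO2; five-point qHTS. ATPlite luminescence readout of cell ATP.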

[2] = system: CAOV3; conditions: Gynecologic cancer cell panel viability, ATPlite luminescence, 48 h; series mostly up to 57.5 µM
Procedure, shortened: as §1

[3] = system: CASKI; conditions: Gynecologic cancer cell panel viability, ATPlite luminescence, 48 h; series mostly up to 57.5 µM
Procedure, shortened: as §1

[4] = system: Es-2; conditions: Gynecologic cancer cell panel viability, ATPlite luminescence, 48 h; series mostly up to 57.5 µM
Procedure, shortened: as §1

[5] = system: HeLa; conditions: Gynecologic cancer cell panel viability, ATPlite luminescence, 48 h; series mostly up to 57.5 µM
Procedure, shortened: as §1

[6] = system: Hek293T; conditions: Gynecologic cancer cell panel viability, ATPlite luminescence, 48 h, control line for the selectivity index; series mostly up to 57.5 µM
Procedure, shortened: as §1

[7] = system: JEG-3; conditions: Gynecologic cancer cell panel viability, ATPlite luminescence, 48 h; series mostly up to 57.5 µM
Procedure, shortened: as §1

[8] = system: OV90; conditions: Gynecologic cancer cell panel viability, ATPlite luminescence, 48 h; series mostly up to 57.5 µM
Procedure, shortened: as §1

[9] = system: PA-1; conditions: Gynecologic cancer cell panel viability, ATPlite luminescence, 48 h; series mostly up to 57.5 µM
Procedure, shortened: as §1

[10] = system: SKOV3; conditions: Gynecologic cancer cell panel viability, ATPlite luminescence, 48 h; series mostly up to 57.5 µM
Procedure, shortened: as §1

[11] = system: Tov-21-G; conditions: Gynecologic cancer cell panel viability, ATPlite luminescence, 48 h; series mostly up to 57.5 µM
Procedure, shortened: as §1

[12] = system: Tov112D; conditions: Gynecologic cancer cell panel viability, ATPlite luminescence, 48 h; series mostly up to 57.5 µM
Procedure, shortened: as §1
% is scaled to controls: 0 for no effect and ±100 for the full control effect.

CC(C)C(CO)Nc1nc(Nc2ccc(C(=O)O)c(Cl)c2)c2ncn(C(C)C)c2n1 (stereo not drawn)
inactive: Potency [1] | Potency [2] | Potency [3] | Potency [4] | Potency [5] | Potency [6] | Potency [7] | Potency [8] | Potency [9] | Potency [10] | Potency [11] | Potency [12]

CCCC(=O)O[C@@H]1[C@@H]2[C@@H](OC(C)=O)[C@]3(C)C(=O)[C@H]4[C@@H](OC(C)=O)C(C)(C)C[C@H]4[C@]3(C)C(=O)[C@@]2(OC(C)=O)C[C@@H]1C
inactive: Potency [1] | Potency [2] | Potency [3] | Potency [4] | Potency [5] | Potency [6] | Potency [7] | Potency [8] | Potency [9] | Potency [10] | Potency [11] | Potency [12]

CC1(C)CC[C@]2(C(=O)OC3OC(CO)C(O)C(O)C3O)CC[C@]3(C)C(=CCC4[C@@]5(C)CC[C@H](OC6OC(C(=O)O)C(O)C(OC7OC(CO)C(O)C(O)C7O)C6O)C(C)(C)C5CC[C@]43C)C2C1 (stereo partly drawn)
inactive: activity change, negative = cytotoxicity [1] 0.815% [at 11.6 µM] | activity change, negative = cytotoxicity [2] -9.9% [at 11.6 µM] | activity change, negative = cytotoxicity [3] 5.34% [at 11.6 µM] | activity change, negative = cytotoxicity [4] -1.41% [at 11.6 µM] | activity change, negative = cytotoxicity [5] 2% [at 11.6 µM] | activity change, negative = cytotoxicity [6] 0.993% [at 11.6 µM] | activity change, negative = cytotoxicity [7] 1.51% [at 11.6 µM] | activity change, negative = cytotoxicity [8] 9.69% [at 11.6 µM] | activity change, negative = cytotoxicity [9] 4.28% [at 11.6 µM] | activity change, negative = cytotoxicity [10] -1.26% [at 11.6 µM] | activity change, negative = cytotoxicity [11] -2.48% [at 11.6 µM] | activity change, negative = cytotoxicity [12] 6.25% [at 11.6 µM]

C[C@@H]1O[C@@H](OC[C@H]2O[C@@H](Oc3cc(O)cc4c3C(=O)C(O)(Cc3ccc(O)cc3)O4)[C@H](O)[C@@H](O)[C@@H]2O)[C@H](O)[C@H](O)[C@H]1O (stereo partly drawn)
inactive: Potency [1] | Potency [2] | Potency [3] | Potency [4] | Potency [5] | Potency [6] | Potency [7] | Potency [8] | Potency [9] | Potency [10] | Potency [11] | Potency [12]

CCOc1ccc2nc(SCCN3CCOCC3)[nH]c2c1
inactive: Potency [1] | Potency [2] | Potency [3] | Potency [4] | Potency [5] | Potency [6] | Potency [7] | Potency [8] | Potency [9] | Potency [10] | Potency [11] | Potency [12]

Cn1c2ccc(F)cc2c2c(C(=O)N3CCCC3)cn(-c3ccccc3)c(=O)c21
inactive: Potency [1] | Potency [2] | Potency [3] | Potency [4] | Potency [5] | Potency [6] | Potency [7] | Potency [8] | Potency [9] | Potency [10] | Potency [11] | Potency [12]

Cn1nnc(-c2ccc(-c3ccc(N4C[C@H](CO)OC4=O)cc3F)cn2)n1
inactive: Potency [1] | Potency [2] | Potency [3] | Potency [4] | Potency [5] | Potency [6] | Potency [7] | Potency [8] | Potency [9] | Potency [10] | Potency [11] | Potency [12]

O=C1NC(Cc2c[nH]c3ccccc23)C(=O)NC1Cc1c[nH]c2ccccc12 (stereo not drawn)
inactive: Potency [1] | Potency [2] | Potency [3] | Potency [4] | Potency [5] | Potency [6] | Potency [7] | Potency [8] | Potency [9] | Potency [10] | Potency [11] | Potency [12]

CC(C)(O[C@@H]1O[C@H](CO)[C@@H](O)[C@H](O)[C@H]1O)C(OC(=O)/C=C\c1ccc(O)cc1)C(=O)OCc1ccc(O[C@@H]2O[C@H](CO)[C@@H](O)[C@H](O)[C@H]2O)cc1 (stereo partly drawn)
inactive: Potency [1] | Potency [2] | Potency [3] | Potency [4] | Potency [5] | Potency [6] | Potency [7] | Potency [8] | Potency [9] | Potency [10] | Potency [11] | Potency [12]

CC/C=C\[C@H](O)[C@H](O)C1=C(C)C(=O)[C@]2(O1)C(=O)N[C@@](OC)(C(=O)c1ccccc1)[C@@H]2O
inactive: Potency [1] | Potency [2] | Potency [3] | Potency [4] | Potency [5] | Potency [6] | Potency [7] | Potency [8] | Potency [9] | Potency [10] | Potency [11] | Potency [12]

COC(=O)CC(C)(O)CC(=O)OCc1ccc(O[C@@H]2O[C@H](CO)[C@@H](O)[C@H](O)[C@H]2O)cc1 (stereo partly drawn)
inactive: Potency [1] | Potency [2] | Potency [3] | Potency [4] | Potency [5] | Potency [6] | Potency [7] | Potency [8] | Potency [9] | Potency [10] | Potency [11] | Potency [12]

N#C[C@@H]1C[C@H](F)CN1C(=O)CNC1[C@H]2CN(C(=O)c3ccc(F)cc3)C[C@@H]12 (stereo partly drawn)
inactive: Potency [1] | Potency [2] | Potency [3] | Potency [4] | Potency [5] | Potency [6] | Potency [7] | Potency [8] | Potency [9] | Potency [10] | Potency [11] | Potency [12]

COC(=O)CC1CC(c2ccc(O)cc2)=NO1 (stereo not drawn)
inactive: Potency [1] | Potency [2] | Potency [3] | Potency [4] | Potency [5] | Potency [6] | Potency [7] | Potency [8] | Potency [9] | Potency [10] | Potency [11] | Potency [12]

CC1OC(OC2C(O)C(OC3CCC4(C)C(CCC5(C)C4CC=C4C6CC(C)(COC7OC(CO)C(O)C(O)C7O)CC(O)C6(C)CCC45C)C3(C)C)OC(C(=O)O)C2O)C(O)C(O)C1OC1OCC(O)C(O)C1O (stereo not drawn)
inactive: activity change, negative = cytotoxicity [1] 5.66% [at 11.6 µM] | activity change, negative = cytotoxicity [2] -0.364% [at 11.6 µM] | activity change, negative = cytotoxicity [3] -2.68% [at 11.6 µM] | activity change, negative = cytotoxicity [4] 8.83% [at 11.6 µM] | activity change, negative = cytotoxicity [5] 12.4% [at 11.6 µM] | activity change, negative = cytotoxicity [6] 11.9% [at 11.6 µM] | activity change, negative = cytotoxicity [7] 10.4% [at 11.6 µM] | activity change, negative = cytotoxicity [8] 0.532% [at 11.6 µM] | activity change, negative = cytotoxicity [9] 13.5% [at 11.6 µM] | activity change, negative = cytotoxicity [10] 37.6% [at 11.6 µM] | activity change, negative = cytotoxicity [11] 6.66% [at 11.6 µM] | activity change, negative = cytotoxicity [12] 7.29% [at 11.6 µM]
